From PubChem BioAssay AID608 (Sanford-Burnham Center for Chemical Genomics, 2007)
The campaign covered roughly 3,800 compounds. About 50 (1%) were called active. How the calls were made is not given here. The list shows a part of the results. Entries with a potency or affinity are not part of this list.

Molecular target: Peptidyl-prolyl cis-trans isomerase FKBP1A (Homo sapiens) (UniProt P62942)
Experiment: small-molecule binding to FKBP12 – biophysical, NMR detection (AID 608)
Settings: purified FKBP12

Peptidyl-prolyl cis-trans isomerase FKBP1A (Homo sapiens), sequence (P62942 whole entry, looked up): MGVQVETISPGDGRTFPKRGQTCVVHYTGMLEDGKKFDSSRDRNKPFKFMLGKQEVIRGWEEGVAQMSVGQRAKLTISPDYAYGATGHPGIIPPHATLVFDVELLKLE

With `O=C(Nc1ccc(OCC(=O)N2CCOCC2)cc1)c1cccnc1` as the compound, how does the outcome read?
The outcome was “inactive”.
